Six compounds from PubChem BioAssay (EPA / NIEHS) can be followed below.

Each structure is given as a SMILES string. Activity calls are given as the source filed them. Rule for the calls: active = hit-call score of the fitted dose curve at least 0.9, where 1 is the maximum; inactive = score below 0.9.

Test [1] has as its target Bile acid receptor (Homo sapiens) (UniProt Q96RI1). The test is described as follows: ATG_IR1_CIS: Attagene CIS-FACTORIAL HepG2 Assay for human Nuclear Receptor Subfamily 1 Group H Member 4 (NR1H4), IR1 submotif (AID 2282946). To be noted: IR1 reporter transcription, actives raise or lower the signal. The method, boiled down: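 Readout: reporter transcript levels by RT-PCR with fluorescent capillary electrophoresis, from HepG2 cells transiently transfected with multiplexed cis-regulated reporters and dosed 24 h. Gain- or loss-of-signal fitted versus DMSO negative control.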

A short description of test [2]: ATG_GRE_CIS: Attagene CIS-FACTORIAL HepG2 Assay for human Glucocorticoid Response Elements (GRE) (AID 2282947). To be noted: HepG2 GRE cis-reporter, Attagene multiplex mRNA; actives raise or lower the signal. The method, boiled down:
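Cells (HepG2) bearing transfected cis-promoter reporter transcription units were treated with chemical for 24 hours. Reporter mRNA was measured via RT-PCR with capillary electrophoresis, and activity was fitted in both directions relative to DMSO.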

Test [3] is described as follows: ATG_ISRE_CIS: Attagene CIS-FACTORIAL HepG2 Assay for human Interferon Regulatory Factor 1 (IRF1) binding to an Interferon-Stimulated Response Element (ISRE) (AID 2282948). The following applies: HepG2 ISRE cis-reporter (Attagene), mRNA transcription readout; actives raise or lower the signal. The method, boiled down: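 Multiplexed mRNA reporter readout in human liver HepG2 cells: cis-element-driven reporters transfected, compound added for 24 h, transcripts amplified, fluorescently labelled and sized by capillary electrophoresis; curve fitting bidirectional against DMSO.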

Test [4] in a line: ATG_M_06_CIS: Attagene CIS-FACTORIAL HepG2 Assay for M06 Transcription Factor (Internal Marker) (AID 2282950). To be noted: HepG2 Attagene CIS-FACTORIAL M06 internal marker reporter; actives raise or lower the signal. The method, boiled down:
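Read-out is fluorescence of labelled reporter cDNA fragments resolved by capillary electrophoresis after RT-PCR. Cells: HepG2 carrying transfected cis-promoter reporter units, treated 24 h. Gain or loss of signal fitted relative to DMSO.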

The target in test [5] is Hypoxia-inducible factor 1-alpha (Homo sapiens) (UniProt Q16665). The test is described as follows: ATG_HIF1a_CIS: Attagene CIS-FACTORIAL HepG2 Assay for human Hypoxia Inducible Factor 1 (HIF1A) (AID 2282951). The following applies: HepG2 Attagene cis-factorial HIF1a reporter transcription; actives raise or lower the signal. The method, boiled down:
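Dosed 24 h, transfected HepG2 cells yielded total RNA whose reporter transcripts were RT-PCR-amplified and sized by capillary electrophoresis using fluorescent labelling; DMSO defined baseline, with gain and loss of signal both fitted.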

In test [6] the target is Hepatocyte nuclear factor 6 (Homo sapiens) (UniProt Q9UBC0). As to the kind of experiment: ATG_HNF6_CIS: Attagene CIS-FACTORIAL HepG2 Assay for human Hepatocyte Nuclear Factor 6 (HNF6) (AID 2282952). The following applies: HepG2 Attagene cis-factorial HNF6 reporter transcription; actives raise or lower the signal. The method, boiled down:
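Using cis-element reporters in HepG2 liver cells, the assay tracks endogenous factor-driven transcription 24 h post-dosing. Signal comes from 6-FAM-labelled, HpaI-digested RT-PCR fragments, with gain or loss scored against DMSO.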

Test [7] has as its target Heat shock factor protein 1 (Homo sapiens) (UniProt Q00613). The test is described as follows: ATG_HSE_CIS: Attagene CIS-FACTORIAL HepG2 Assay for human Heat Shock Transcription Factor 1 (HSE) (AID 2282953). The following applies: HepG2 HSE cis-reporter, Attagene RNA transcription; actives raise or lower the signal. The method, boiled down:
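HepG2, transient MRTU transfection, cis-promoter reporters (endogenous TF activity). 24 h compound. RNA → oligo(dT) RT → PCR → 6-FAM primer extension → HpaI cut → CE. Bidirectional fit vs DMSO.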

Test [8] is described as follows: ATG_MRE_CIS: Attagene CIS-FACTORIAL HepG2 Assay for human Metal Responsive Element (MRE) (AID 2282954). The following applies: HepG2 MRE cis-reporter transcription, Attagene multiplex; actives raise or lower the signal. The method, boiled down:
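Cells were transfected with cis-promoter reporter transcription units, then dosed for 24 h. RNA was reverse-transcribed, amplified, fluorescently labelled and resolved by capillary electrophoresis, and activity was fitted in both directions relative to DMSO.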

The nature of test [9]: ATG_PBREM_CIS: Attagene CIS-FACTORIAL HepG2 Assay for human Phenobarbital-responsive Enhancer Module (PBREM) (AID 2282955). To be noted: HepG2 PBREM cis-reporter, Attagene multiplexed transcription; actives raise or lower the signal. The method, boiled down: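 Transfected liver-derived HepG2 cells exposed 24 h; PBREM reporter transcript quantified via RT-PCR and capillary electrophoresis, with activity in either direction referenced to DMSO.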

Test [10] addresses Paired box protein Pax-6 (Homo sapiens) (UniProt P26367). The test is described as follows: ATG_Pax6_CIS: Attagene CIS-FACTORIAL HepG2 Assay for human Paired Box 6 (PAX6) (AID 2282956). To be noted: HepG2 CIS-FACTORIAL PAX6 reporter transcription, RNA readout; actives raise or lower the signal. The method, boiled down:
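Fluorescent RT-PCR products separated by capillary electrophoresis report PAX6-linked promoter mRNA in HepG2 cells 24 h post-dose. Curves fitted bidirectionally, DMSO as negative control.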

Test [11] can be described thus: ATG_PXRE_CIS: Attagene CIS-FACTORIAL HepG2 Assay for human Pregnane X Receptor Element (PXRE) (AID 2282957). To be noted: HepG2 Attagene CIS-FACTORIAL PXRE reporter, mRNA; actives raise or lower the signal. The method, boiled down:
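Using HepG2 transfected with multiple reporter transcription units, endogenous factor-driven transcription was scored as reporter mRNA after 24 h exposure.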

Test [12] can be described thus: ATG_PPRE_CIS: Attagene CIS-FACTORIAL HepG2 Assay for human Peroxisome Proliferator-activated Response Element (PPRE) (AID 2282958). To be noted: HepG2 PPRE cis-element reporter, Attagene transcription factor profiling; actives raise or lower the signal. The method, boiled down: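 Measured endpoint: PPRE-controlled reporter mRNA, detected by RT-PCR and capillary electrophoresis fluorescence, from transiently transfected HepG2 cells 24 h after dosing. Curves fitted in both directions using DMSO baseline.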

Test [13] can be described thus: ATG_RORE_CIS: Attagene CIS-FACTORIAL HepG2 Assay for human RAR-related Orphan Receptor Element (RORE) (AID 2282959). To be noted: HepG2 Attagene cis-factorial RORE reporter, mRNA; actives raise or lower the signal. The method, boiled down:
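Transiently transfected HepG2 reporter cells were treated 24 h. Reporter transcripts were detected by RT-PCR and capillary electrophoresis, with bidirectional fitting against DMSO.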

The nature of test [14]: ATG_Sox_CIS: Attagene CIS-FACTORIAL HepG2 Assay for human SRY-box transcription factor (SOX) (AID 2282960). To be noted: HepG2 Attagene cis-factorial SOX reporter, mRNA; actives raise or lower the signal. The method, boiled down:
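Gain- or loss-of-signal endpoint, fitted bidirectionally with DMSO as negative control. Based on reporter mRNA from transfected HepG2 cells harvested 24 h post-treatment and quantified via RT-PCR and capillary electrophoresis.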

For test [15], the target named is Transcription factor Sp1 (Homo sapiens) (UniProt P08047). As to the kind of experiment: ATG_Sp1_CIS: Attagene CIS-FACTORIAL HepG2 Assay for human Specificity Protein 1 (Sp1) (AID 2282961). The following applies: HepG2 Sp1 cis-reporter transcription, actives raise or lower the signal. The method, boiled down: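 Endpoint reflects endogenous Sp1 transcriptional activity, not an exogenous fusion protein: HepG2 cells with transfected cis-regulated reporters, 24 h dosing, RT-PCR/capillary electrophoresis mRNA read-out, DMSO-normalised bidirectional fit.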

Test [16] in a line: ATG_SREBP_CIS: Attagene CIS-FACTORIAL HepG2 Assay for human Sterol Regulatory Element Binding (SREBP) (AID 2282962). The following applies: HepG2 Attagene cis-factorial SREBP reporter, mRNA; actives raise or lower the signal. The method, boiled down:
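Endogenous factor activity is measured in HepG2 through multiplexed reporter units under cis-element control. Following a 24 h incubation, reporter transcripts are reverse-transcribed, PCR-amplified and sized by capillary electrophoresis; activity is fitted in both directions relative to DMSO.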

Test [17] has as its target Signal transducer and activator of transcription 3 (Homo sapiens) (UniProt P40763). As to the kind of experiment: ATG_STAT3_CIS: Attagene CIS-FACTORIAL HepG2 Assay for human Signal Transducer and Activator of Transcription 3 (STAT3) (AID 2282963). The following applies: HepG2, Attagene cis-factorial STAT3 reporter transcription; actives raise or lower the signal. The method, boiled down: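 HepG2, MRTU-transfected, 24 h dosing. RNA → RT → PCR → FAM label → HpaI → CE. Bidirectional fit vs DMSO.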

Test [18] in a line: ATG_TA_CIS: Attagene CIS-FACTORIAL HepG2 Assay for human TA Basal Promoter (AID 2282964). To be noted: HepG2 Attagene CIS-factorial TA basal promoter reporter; actives raise or lower the signal. The method, boiled down: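 Read-out: fluorescent reporter-transcript fragments resolved by capillary electrophoresis after RT-PCR and HpaI digestion. Source: HepG2 cells carrying transiently transfected multi-reporter cis constructs, treated 24 h. Endpoint fitted bidirectionally relative to DMSO.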

The nature of test [19]: ATG_TCF_b_cat_CIS: Attagene CIS-FACTORIAL HepG2 Assay for human T-Cell-Factor with beta-catenin (TCF/b-cat) (AID 2282965). The following applies: HepG2 TCF/beta-catenin cis-reporter transcription, actives raise or lower the signal. The method, boiled down: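 In this cis-format system, transfected HepG2 cells report endogenous transcription factor activity. Readout after 24 h exposure is reporter transcript abundance from RT-PCR and capillary electrophoresis, analysed for gain or loss of signal versus DMSO.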

Test [20] can be described thus: ATG_M_32_CIS: Attagene CIS-FACTORIAL HepG2 Assay for M32 Transcription Factor (Internal Marker) (AID 2282949).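 Note: background control marker of the multiplexed CIS panel rather than a real target.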 The following applies: HepG2 Attagene cis-factorial M32 reporter, mRNA; actives raise or lower the signal. The method, boiled down: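 HepG2 transfectants (cis-regulated reporter transcription units) dosed 24 h. Reporter mRNA by RT-PCR plus CE, analysed as gain or loss relative to DMSO.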

Chain of Hepatocyte nuclear factor 6 (Homo sapiens) (Q9UBC0 whole entry, looked up, the tested form may be a part): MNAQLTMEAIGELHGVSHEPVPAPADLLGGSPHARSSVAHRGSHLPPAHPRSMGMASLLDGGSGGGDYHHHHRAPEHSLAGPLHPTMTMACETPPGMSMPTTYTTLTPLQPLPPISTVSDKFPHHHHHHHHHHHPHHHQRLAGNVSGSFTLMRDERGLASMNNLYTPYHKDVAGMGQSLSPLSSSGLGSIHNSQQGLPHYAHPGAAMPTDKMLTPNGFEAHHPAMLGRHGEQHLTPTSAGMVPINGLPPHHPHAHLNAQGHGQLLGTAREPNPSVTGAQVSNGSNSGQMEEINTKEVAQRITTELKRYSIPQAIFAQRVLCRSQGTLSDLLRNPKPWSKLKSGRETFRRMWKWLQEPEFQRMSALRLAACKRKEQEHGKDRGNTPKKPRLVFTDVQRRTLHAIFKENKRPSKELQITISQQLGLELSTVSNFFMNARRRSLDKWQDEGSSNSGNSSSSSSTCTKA
Chain of Transcription factor Sp1 (Homo sapiens) (P08047 whole entry, looked up, the tested form may be a part): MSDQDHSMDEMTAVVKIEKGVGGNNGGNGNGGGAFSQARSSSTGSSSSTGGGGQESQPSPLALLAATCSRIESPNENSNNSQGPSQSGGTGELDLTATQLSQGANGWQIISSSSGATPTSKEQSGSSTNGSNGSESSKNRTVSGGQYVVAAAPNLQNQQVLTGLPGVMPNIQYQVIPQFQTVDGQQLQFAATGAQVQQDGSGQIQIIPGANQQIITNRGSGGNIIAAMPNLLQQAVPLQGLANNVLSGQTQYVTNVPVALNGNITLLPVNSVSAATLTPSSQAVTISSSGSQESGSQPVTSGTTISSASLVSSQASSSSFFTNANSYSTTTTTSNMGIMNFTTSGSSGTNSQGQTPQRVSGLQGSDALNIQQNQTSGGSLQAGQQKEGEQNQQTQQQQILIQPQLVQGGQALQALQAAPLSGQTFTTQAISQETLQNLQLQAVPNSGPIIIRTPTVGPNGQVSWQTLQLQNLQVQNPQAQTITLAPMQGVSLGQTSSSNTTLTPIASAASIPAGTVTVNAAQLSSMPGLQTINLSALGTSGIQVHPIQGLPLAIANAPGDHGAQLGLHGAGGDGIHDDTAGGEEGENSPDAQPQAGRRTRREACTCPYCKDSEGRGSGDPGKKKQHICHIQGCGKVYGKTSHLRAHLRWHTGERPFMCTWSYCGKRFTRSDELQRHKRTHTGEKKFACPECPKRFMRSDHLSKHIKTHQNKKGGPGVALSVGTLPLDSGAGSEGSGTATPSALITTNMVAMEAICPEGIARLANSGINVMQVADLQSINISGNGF
Chain of Signal transducer and activator of transcription 3 (Homo sapiens) (P40763 whole entry, looked up): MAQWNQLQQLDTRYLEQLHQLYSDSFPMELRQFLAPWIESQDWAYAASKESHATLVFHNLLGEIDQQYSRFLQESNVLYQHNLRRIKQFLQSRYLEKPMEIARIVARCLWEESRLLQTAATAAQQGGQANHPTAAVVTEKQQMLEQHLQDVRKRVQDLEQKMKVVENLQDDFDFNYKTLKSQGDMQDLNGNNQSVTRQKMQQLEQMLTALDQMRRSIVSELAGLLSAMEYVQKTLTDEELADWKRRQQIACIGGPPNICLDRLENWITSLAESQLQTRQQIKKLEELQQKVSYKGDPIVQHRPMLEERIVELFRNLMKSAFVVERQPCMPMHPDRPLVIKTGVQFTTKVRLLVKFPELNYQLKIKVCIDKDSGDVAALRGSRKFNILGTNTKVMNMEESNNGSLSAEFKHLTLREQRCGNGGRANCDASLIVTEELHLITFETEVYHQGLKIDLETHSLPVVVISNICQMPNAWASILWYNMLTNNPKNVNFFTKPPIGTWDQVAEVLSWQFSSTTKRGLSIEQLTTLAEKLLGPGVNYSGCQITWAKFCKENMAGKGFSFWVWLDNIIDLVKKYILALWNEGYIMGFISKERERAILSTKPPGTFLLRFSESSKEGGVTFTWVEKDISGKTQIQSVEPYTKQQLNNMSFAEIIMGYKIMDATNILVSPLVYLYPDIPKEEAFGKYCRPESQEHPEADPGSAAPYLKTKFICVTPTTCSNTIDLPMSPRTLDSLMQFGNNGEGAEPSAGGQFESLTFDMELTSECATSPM
Chain of Hypoxia-inducible factor 1-alpha (Homo sapiens) (Q16665 whole entry, looked up): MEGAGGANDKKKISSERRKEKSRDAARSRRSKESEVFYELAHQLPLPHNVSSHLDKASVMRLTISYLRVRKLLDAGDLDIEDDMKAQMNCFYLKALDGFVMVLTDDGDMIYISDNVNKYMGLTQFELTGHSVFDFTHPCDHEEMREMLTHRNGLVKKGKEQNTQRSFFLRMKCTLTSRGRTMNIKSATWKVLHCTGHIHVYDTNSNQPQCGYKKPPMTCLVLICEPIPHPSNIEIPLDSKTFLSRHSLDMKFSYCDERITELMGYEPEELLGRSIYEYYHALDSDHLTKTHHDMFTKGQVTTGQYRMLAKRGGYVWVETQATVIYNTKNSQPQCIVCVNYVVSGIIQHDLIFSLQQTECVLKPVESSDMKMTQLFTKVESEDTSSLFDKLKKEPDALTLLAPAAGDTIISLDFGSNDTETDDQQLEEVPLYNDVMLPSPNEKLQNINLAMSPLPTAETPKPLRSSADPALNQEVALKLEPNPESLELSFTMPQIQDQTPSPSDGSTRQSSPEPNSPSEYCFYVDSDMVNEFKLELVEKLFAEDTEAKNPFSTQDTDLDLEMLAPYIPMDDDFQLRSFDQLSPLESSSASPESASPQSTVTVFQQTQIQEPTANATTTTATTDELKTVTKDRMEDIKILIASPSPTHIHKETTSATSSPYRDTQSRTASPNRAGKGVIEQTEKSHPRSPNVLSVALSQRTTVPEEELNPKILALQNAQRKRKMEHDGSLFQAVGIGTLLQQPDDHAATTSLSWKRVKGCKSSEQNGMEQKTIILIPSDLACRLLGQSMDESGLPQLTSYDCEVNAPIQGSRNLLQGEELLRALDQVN
Chain of Paired box protein Pax-6 (Homo sapiens) (P26367 whole entry, looked up): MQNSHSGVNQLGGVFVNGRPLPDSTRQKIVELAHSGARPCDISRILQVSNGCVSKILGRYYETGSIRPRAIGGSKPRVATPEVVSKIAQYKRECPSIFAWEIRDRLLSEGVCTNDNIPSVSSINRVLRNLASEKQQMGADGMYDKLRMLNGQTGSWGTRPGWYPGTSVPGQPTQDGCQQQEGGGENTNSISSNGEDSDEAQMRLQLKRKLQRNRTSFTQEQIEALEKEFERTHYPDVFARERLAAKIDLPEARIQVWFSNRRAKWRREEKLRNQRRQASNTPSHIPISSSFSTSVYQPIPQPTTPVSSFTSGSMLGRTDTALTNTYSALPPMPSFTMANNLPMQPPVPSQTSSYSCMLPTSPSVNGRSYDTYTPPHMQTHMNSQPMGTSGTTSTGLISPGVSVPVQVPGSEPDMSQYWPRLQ
Chain of Heat shock factor protein 1 (Homo sapiens) (Q00613 whole entry, looked up): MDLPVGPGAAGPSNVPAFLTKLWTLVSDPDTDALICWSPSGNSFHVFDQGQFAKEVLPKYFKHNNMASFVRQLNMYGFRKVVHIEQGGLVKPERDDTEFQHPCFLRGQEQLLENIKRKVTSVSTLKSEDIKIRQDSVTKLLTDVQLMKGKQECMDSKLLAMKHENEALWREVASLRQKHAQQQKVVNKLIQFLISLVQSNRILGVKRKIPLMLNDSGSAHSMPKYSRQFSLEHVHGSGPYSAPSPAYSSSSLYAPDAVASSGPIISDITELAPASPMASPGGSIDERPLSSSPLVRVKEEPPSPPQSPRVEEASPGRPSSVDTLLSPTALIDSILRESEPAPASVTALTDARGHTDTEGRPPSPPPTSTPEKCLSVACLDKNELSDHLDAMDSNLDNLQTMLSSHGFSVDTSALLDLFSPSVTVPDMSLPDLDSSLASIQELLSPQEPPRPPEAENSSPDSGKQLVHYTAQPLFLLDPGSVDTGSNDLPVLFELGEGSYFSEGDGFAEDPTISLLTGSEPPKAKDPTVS
Chain of Bile acid receptor (Homo sapiens) (Q96RI1 whole entry, looked up): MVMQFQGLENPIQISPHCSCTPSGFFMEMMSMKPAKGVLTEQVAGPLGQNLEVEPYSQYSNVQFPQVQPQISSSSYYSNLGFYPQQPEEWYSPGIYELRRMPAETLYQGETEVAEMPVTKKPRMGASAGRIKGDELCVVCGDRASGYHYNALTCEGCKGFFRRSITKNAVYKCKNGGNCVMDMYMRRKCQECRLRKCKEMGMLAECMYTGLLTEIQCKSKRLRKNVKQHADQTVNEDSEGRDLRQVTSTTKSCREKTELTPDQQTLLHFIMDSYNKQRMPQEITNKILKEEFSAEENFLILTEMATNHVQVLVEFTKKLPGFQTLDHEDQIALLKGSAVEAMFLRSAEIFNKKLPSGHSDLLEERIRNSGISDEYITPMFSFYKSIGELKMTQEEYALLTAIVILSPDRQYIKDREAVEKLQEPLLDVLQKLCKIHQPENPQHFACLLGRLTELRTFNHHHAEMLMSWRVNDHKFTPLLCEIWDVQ

As for `O=C1OC2(c3ccccc31)c1ccc(O)c(Br)c1Oc1c2ccc(O)c1Br`, the call in test [1], in test [2], in test [3], in test [4], in test [5] and in test [6] was inactive. The compound was classed as inactive in [7], in test [8], in [10], in [12], in [13] and in [14]. In addition, the compound was classed as inactive in test [15], in test [16], in [17], in test [18] and in test [19]. For the same compound, the results for the half-maximal activity concentration (AC50) in [9] and in test [11] were 35.3 µM (active) and 15.9 µM (active), respectively.

Regarding `OCCCCC(O)CO` (stereo not drawn), the compound was called inactive in test [1], in test [2], in [3], in test [4], in test [7] and in [8]. Moreover, the compound was called inactive in [10], in test [11], in test [12], in test [13], in test [14] and in [15]. Moreover, the outcome in test [16] and in test [18] was inactive. For the same compound, the AC50 (as a rule, the concentration giving half of the maximal activity seen) in test [5] is 23.2 µM (active).

For the compound `CN(C)C(=S)SC(=S)N(C)C`, the compound was classed as inactive in test [1], in test [2], in test [3], in test [4], in test [5] and in [6]. Besides, the compound was called inactive in test [7], in test [9], in test [10], in test [13], in test [14] and in [15]. Also, the call in [16], in test [17], in test [18] and in [19] was inactive. The AC50 in test [8] was 100 µM (active); in test [11], 73.8 µM (active).

Regarding `CCCCCCCCCCCCN1CCCCCC1=O`, the compound was called inactive in test [1], in test [2], in [20], in test [4], in test [5] and in test [6]. The compound was called inactive in test [8], in [12], in [13], in [14], in test [15] and in test [16]. Besides, the compound was called inactive in test [17], in [18] and in test [19]. Also, the values for the AC50 in test [7], in test [9] and in [11] were 15.8 µM (active), 9.68 µM (active) and 1.46 µM (active), respectively.

For the compound `COc1ccc(OC)c(N=Nc2c(O)ccc3ccccc23)c1`, the result in [1], in [3], in test [20], in [4], in [5] and in test [6] was inactive. The result in test [7], in test [8], in test [9], in [10], in [12] and in [13] was inactive. Also, the result in [14], in [15], in test [16], in test [17], in test [18] and in [19] was inactive. In addition, the AC50 in [11] is 3.46 µM (active).

In the case of `CCCCCCCC(=O)OCCCCCC`, the compound was classed as inactive in test [1], in [2], in test [20], in test [5], in test [6] and in test [7]. Also, the outcome in [8], in test [10], in test [13], in test [14], in [15] and in test [16] was inactive. The outcome in [19] was inactive. Also, the AC50 in [11] was 28.2 µM (active).
